From PubChem BioAssay
Pf growth 48h: P. falciparum growth inhibition at 48 hours (one generation); P. falciparum luciferase growth in erythrocytes, 48 h; Potency, µM (titrated, usually from 28.7 µM), inactives show at the highest dose activity change, negative = inhibition, usual class: inhibitors; actives 5.9% (n = 310,000); note: % is set by controls: 0 for no effect and ±100 for the full control effect
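Luminescence readout; reporter = integrated firefly luciferase in P. falciparum. RBC culture at 2% hematocrit, 0.1% parasitemia final, 37 C/5% CO2; decreased signal taken as growth inhibition.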
NS1 inh: influenza NS1 inhibition. Potency, µM (highest dose often 46.1 µM), for inactives: at the top dose activity, positive = more growth. actives 0.4% (n = 270,000); calls by dose curve; note: actives are rising curves; nearly all actives have a fitted effect of over 50% in size
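S. cerevisiae expressing influenza A NS1, grown in glucose, washed, then diluted 1:100 into pH 6.0 -URA galactose medium with 23 nl compound. Growth recovery read as OD600; NS1-free strain serves as control.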
SARS PLpro yeast: SARS-CoV PLP inhibition in yeast; S. cerevisiae expressing SARS-CoV PLpro, growth rescue; Potency, µM (top dose mostly 32.9 µM), for the others: at the top dose activity, positive = growth rescue, hits mostly activators; actives 0.19% (n = 330,000); AID 485353; calls by dose curve; note: 0% is about no effect; nearly all actives have a fitted effect of over 55% in size
Pf growth 96h: inhibits malaria parasite growth, 96 h; P. falciparum luciferase reporter growth, 96 h; Potency, µM (series often up to 28.7 µM), for inactives: at the highest dose activity change, negative = inhibition, usual class: inhibitors; actives 6.9% (n = 320,000); note: % is set by controls: 0 for no effect and ±100 for the full control effect
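Readout is luminescence from an integrated firefly luciferase in P. falciparum. Red cells, 2% hematocrit and 0.05% parasitemia final, were cultured with compound through two parasite generations (96 hours) at 37 C, 5% CO2.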
RE007 growth inh: less growth of the S. pombe RE007 Vpr strain; S. pombe RE007 Vpr strain, BacTiter-Glo ATP luminescence, 24 h; Potency, µM (top dose mostly 92.2 µM), inactives show top-dose activity change, negative = less growth, usual class: inhibitors; actives 0.21% (n = 360,000); active = well fitted falling curve with a large enough effect; inconclusive = small, poorly fitted or top-dose-only effect; inactive = no such curve, though single readings can be large or run the other way; note: % is set by controls: 0 for no effect and ±100 for the full control effect; nearly all actives have a fitted effect of over 50% in size
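Fission yeast strain RE007, carrying one chromosomally integrated HIV-1 vpr copy, was seeded at OD 0.01 in PMG+AL medium with 23 nL pinned compound. After 24 h at 30 °C and 99% humidity, viability was read by BacTiter-Glo luminescence.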
An asterisk follows results filed as active; ? = inconclusive; / = no result given; ! = repeats disagree; [ ] = dose if it differs, or a comment. A selection: hits, their analogues and other compounds. The true share with any hit is near 9.5%. Unless noted, calls come from the whole dose curve; as a rule, active = well fitted inhibition curve with a large enough effect; inconclusive = small, poorly fitted or top-dose-only effect, or another doubt; inactive = no such curve, though single readings can be large or run the other way. Potency is the fitted concentration of half-maximal effect.

SMILES | Pf growth 48h | NS1 inh | SARS PLpro yeast | Pf growth 96h | RE007 growth inh
Cc1ccccc1-c1cnc(C(O)c2c(C)ccc3ccccc23)[nH]1 (stereo unspecified) | / | / | / | / | -29.5%[18.4 µM]
COC(=O)c1nc(Cl)c(Cl)c(N)c1Cl | 10.4µM* | / | 2.8% | 24.6% | 0.2%
CCc1nccn1CCC(=O)N1CCc2c([nH]c3ccccc23)C1CC(C)C (stereo unspecified) | ? | 2.8% | 1.7% | ? | -5.8%
CC(C(=O)N1CCCCC1)N1C(=O)c2ccccc2C1=O (stereo unspecified) | 12.4% | 8.0% | -0.2% | / | -4.7%
Cc1ccc(C(C)C)cc1OCC(=O)Nc1ccc(N2CCCCC2)cc1 | ? | / | 1.1% | ? | -8.1%
Clc1ccc(OCCCCCN2CCOCC2)cc1 | 0.0% | -26.8% | -1.4% | -5.9% | ?
Oc1ccc(Br)cc1CN1CCN(c2ccccc2)CC1 | 1.65µM* | -22.4% | 0.9% | 63.3% | -20.4%
CC(C)(C)OC(=O)NCC12C=CC(O1)C1C(=O)N(Cc3ccccc3)C(=O)C12 (stereo unspecified) | 5.2% | 6.4% | -95.1% | -13.8% | 44.7µM*
CN1CCN(C(c2ccc(Br)cc2)c2cc(Cl)c3cccnc3c2O)CC1 (stereo unspecified) | 11.7µM* | -128.1% | / | 7.38µM* | -6.3%
CCCC(=O)NC(c1cccs1)c1cc(Cl)c2cccnc2c1O (stereo unspecified) | 3.7µM* | 8.5% | 5.2% | ? | 16.0%
CC1(C)N(O)C2CCCCC2N1O (stereo unspecified) | 0.037µM* | 0.5% | -8.3% | ? | 7.0%
Cc1ccccc1NC(=O)COC(=O)CC1CCCC1 | 54.4% | / | -0.2% | 64.1% | -12.7%
C=C1[C@@H]2CC[C@H](C2)C1(C)C | 0.9% | / | / | -3.3% | /
Oc1cc(OCc2ccccc2)ccc1-c1[nH]ncc1-c1ccccc1 | ? | -55.5% | -4.1% | ? | ?
CCOC(=O)CC(=O)Nc1cc(Cl)ccc1O | 15.0% | -7.7% | -7.9% | 11.7µM* | 1.7%
Cc1c(C)c(C)c(CC2(C)CSC2)c(CC2(C)CSC2)c1C | / | -6.6% | / | / | /
Cc1cc(C)c(-n2c(C)cc(/C=C3/NC(=O)NC3=O)c2C)c(C)c1 | ? | -49.8% | -37.8% | 5.86µM* | 40.7%
Cc1ccc(CN2CCN(C3CCOCC3)CC2CCO)cc1 (stereo unspecified) | 28.5% | -1.9% | -0.3% | ? | -2.4%
COc1ccc(OC)c(S(=O)(=O)Oc2ccc(N)c3ccccc23)c1 | / | / | / | / | -14.7%
CCCCCCc1ccc(N2C[C@H](Cc3ccccc3)[C@@H](CC(=O)Nc3ccccc3)C2=O)cc1 | ? | ? | -1.4% | ? | 9.0%
COc1ccc(CN2CCN(Cc3ccc(Br)cc3)CC2)c(OC)c1OC | 0.0% | 6.8% | 0.8% | 39.2% | -16.1%
Cc1[nH]c2c(C)cccc2c1CCNS(=O)(=O)c1cccc([N+](=O)[O-])c1 | -10.6% | 14.6% | -2.9% | 36.4% | -1.2%
Cc1ccc(S(=O)(=O)Nc2cc(Cl)c(O)c3ncccc23)cc1 | 7.38µM* | -149.0% | ? | -5.1% | ?
Cc1ccc(CC2CC(=O)N(c3cc(Cl)ccn3)C2=O)cc1 (stereo unspecified) | 8.9% | -1.2% | 0.8% | ? | -9.8%
CCOc1ccc2[nH]c3c(NCCN(C)C)ncnc3c2c1 | 2.33µM* | -2.1% | 4.5% | 2.08µM* | /
SMILES | Pf growth 48h | NS1 inh | SARS PLpro yeast | Pf growth 96h | RE007 growth inh
COc1ccccc1CN(C)C(=O)c1cccc(S(=O)(=O)N2CCCc3ccccc32)c1 | 7.38µM* | / | -3.4% | 9.28µM* | -6.8%
S=C1SCN(CC2CC2)CN1CC1CC1 | ? | -36.6% | 3.2% | 5.22µM* | ?
COc1ccccc1NC(=O)c1c(N=Cc2c(O)ccc3ccccc23)cnn1C | 7.38µM* | -0.1% | 0.7% | ? | -12.2%
COc1ccc(CCC(C)NCc2cccc(Br)c2)cc1 (stereo unspecified) | -7.0% | 0.1% | 1.8% | 8.28µM* | -3.5%
O=C1c2ccccc2C(=O)N1Cc1nc2ccccc2c(=O)n1-c1ccc(Br)cn1 | 28.5% | -92.2% | -4.7% | 7.38µM* | 150.2%
CC1Cc2ccccc2N1S(=O)(=O)c1cccc(C(=O)Nc2cccnc2)c1 (stereo unspecified) | 8.28µM* | -32.3% | 4.6% | ? | 9.0%
CCC(C)Oc1nc2c(c(=O)n(C)c(=O)n2C)n1C (stereo unspecified) | 37.3% | -6.8% | 1.1% | 18.1% | -11.7%
C=CCOc1ccc(C=CC(=O)c2c(O)c(OC)c(OC)c(OC)c2OC)cc1 | / | / | / | / | 4.8%
CC1(C)O[C@@H]2C[C@H]3[C@@H]4CCC5=CC(=O)C=C[C@]5(C)[C@@]4(F)[C@@H](O)C[C@]3(C)[C@]2(C(=O)CO)O1 | ? | -18.7% | -3.5% | ? | 2.1%
C[C@]12CC[C@H](O)C[C@H]1CC[C@@H]1[C@@H]2CC[C@]2(C)[C@@H](C3=CC(=O)OC3)CC[C@]12O | -10.0% | / | / | -0.8% | 1.4%
CC(C)Oc1ccc(CC2CC(=O)NC2=O)cc1 (stereo unspecified) | 39.6% | 2.4% | 2.3% | 10.4µM* | 10.4%
CCC(C)n1c(NC(=O)c2ccccc2)c(C#N)c2nc3ccccc3nc21 (stereo unspecified) | 3.7µM* | 4.0% | -25.1% | 2.94µM* | 0.5%
Cn1c(CN2CCN(c3ccc(Cl)cc3)CC2)nc2ccccc21 | -12.0% | -65.1% | 8.91µM* | ? | 0.8%
CCOc1ccc(CN2CCN(Cc3cccc4c3OCO4)CC2CCO)cc1 (stereo unspecified) | 26.3% | 4.8% | 0.0% | ? | -4.2%
CC(=O)Nc1ccc2nc(C3CC3)n(Cc3ccc(Cl)cc3)c(=O)c2c1 | 127.3% | / | 0.6% | 35.8% | 0.5%
Cc1ccc(C)c(N2CCN(C(=O)CN(C)S(=O)(=O)c3ccc4c(c3)CCC(=O)N4)CC2)c1 | / | -15.7% | -1.7% | 2.33µM* | 5.9%
COc1ccc(CN2CCN(C(=O)c3ccc(S(=O)(=O)N4CCCCCC4)cc3)CC2)cc1F | 13.1µM* | / | 0.5% | ? | 4.5%
O=C(Nc1ccccc1)ON=C1CCCC1 | 8.28µM* | -28.3% | -71.8% | ? | -22.9%
Cc1ccsc1C(=O)N1CCCC(C)(C(=O)O)C1 (stereo unspecified) | / | / | / | / | -13.3%[18.4 µM]
COc1ccc(/C=C\C(=O)c2c(O)ccc3c(C)cc(=O)oc23)cc1OC | 9.28µM* | 4.6% | 3.2% | / | -9.2%
CC(=O)OCC1O[C@@H](O[C@@H]2C[C@H]3C(C)(C)[C@H](OC(C)=O)CC[C@]3(C)[C@H]3CC[C@]45C[C@]4(CC[C@H]5[C@@H](C)C[C@@H](O)[C@H](O)C(C)(C)O)[C@@]32C)[C@H](O)[C@@H](O)[C@@H]1O (stereo partly specified) | 11.7µM* | / | -1.6% | 5.86µM* | /
COc1cccc(-c2nn3c(-c4ccccn4)nnc3s2)c1 | / | 1.4% | 2.3% | 59.5% | -13.7%
CC1Cc2nc(SCC(=O)N3CCN(c4ccccc4)CC3)n(CCc3ccccc3)c(=O)c2S1 (stereo unspecified) | 9.28µM* | ? | -10.4% | ? | -0.2%
O=C1CSC(c2cccnc2)N1Cc1ccc(Cl)cc1Cl (stereo unspecified) | ? | 3.7% | -1.6% | 9.28µM* | 8.1%
COc1ccc(CSc2cccc3cccnc23)cc1[N+](=O)[O-] | 69.5% | -5.7% | 6.9% | 6.57µM* | -16.0%
SMILES | Pf growth 48h | NS1 inh | SARS PLpro yeast | Pf growth 96h | RE007 growth inh
COc1cc(C(C(=O)NCc2ccccc2)N(C(=O)c2snc(C(N)=O)c2N)C2CCCC2)cc(OC)c1OC (stereo unspecified) | 13.1µM* | 4.5% | 0.0% | 4.65µM* | -16.7%
COc1ccc(NC(=O)N2CCN(c3nc(-c4cccc(OC)c4)cs3)CC2)cc1 | 10.4µM* | -10.5% | -31.3% | ? | 3.6%
COC(=O)C(C(=O)Nc1ccccc1C)C1CCCCCC1 (stereo unspecified) | 27.0% | 2.9% | -0.4% | 18.5% | -18.7%
CCCCCN(C(=O)CCC(=O)OCCOc1ccc(OCC)cc1)c1c(N)n(CCCC)c(=O)[nH]c1=O | ? | / | 5.2% | ? | -2.6%
O=C(COC(=O)c1cccc(Cl)c1)Nc1cccc(S(=O)(=O)NC2=NCCC2)c1 | / | / | -4.6% | / | 1.8%
COCCNC(=S)N1CCN(c2nc(-c3cccc(OC)c3)cs2)CC1 | -13.4% | 15.9% | -14.4% | ? | 7.5%
